In the supplement of paper PMC10849652:
About 7,900 targets were measured; listed, in parts, are those with a hit and a random draw of the rest. About 0.6% of all pairs of compound and target were hits.

Tests used:
Assay in all cases: log2 fold change, soluble protein after heating vs DMSO (PISA); higher = thermal stabilisation; K562 cells, 10 uM, 30 min; active = over 0.2 and 3.5 SD of the protein, either way, in both replicates (recomputed)
[1] = compound: CS(=O)(=O)c1ccc(-c2cnc(N)c(C(=O)Nc3ccccc3)n2)cc1
In short: (§1)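 Soluble protein was defined as the supernatant after 21,000xg for 90 min. It came from K562 cells at 2×10^6 cells/mL given 10 μM compound for 30 min, heated in aliquots for 3 min across 48°C-58°C, pooled, and extracted in PBS with 0.5% NP-40 at 4°C, and was quantified by TMTpro 16plex LC-MS/MS with equalised channel sums. Thermal stability against control samples, from duplicates, is reported as log2 fold change.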

[2] = compound: C[C@@H](Oc1cc(-c2cnn(C3CCNCC3)c2)cnc1N)c1c(Cl)ccc(F)c1Cl [crizotinib]
In short: as §1

[3] = compound: C[C@H](C1=CC=C(C=C1)C(=O)NC2=C3C=CNC3=NC=C2)N
In short: as §1

[4] = compound: C[C@H](Nc1ncnc2nc[nH]c12)c1cc2cccc(Cl)c2c(=O)n1-c1ccccc1 [duvelisib]
In short: as §1

[5] = compound: Cc1cc(Nc2cc(CN3CCOCC3)c3nc(C)c(Cc4ccc(Cl)cc4F)n3n2)n[nH]1 [gandotinib]
In short: as §1

[6] = compound: Cc1cc(SCc2sc(-c3ccc(C(F)(F)F)cc3)nc2C)ccc1OCC(=O)O
In short: as §1

[7] = compound: Cc1ccc(-n2nc(C(C)(C)C)cc2NC(=O)Nc2ccc(OCCN3CCOCC3)c3ccccc23)cc1 [doramapimod]
In short: as §1

[8] = compound: Cc1ccc(C(=O)N(CCCN)[C@@H](c2nc3cc(Cl)ccc3c(=O)n2Cc2ccccc2)C(C)C)cc1 [ispinesib]
In short: as §1

[9] = compound: Cc1ccc(NC(=O)c2ccc(CN3CC[C@H](N(C)C)C3)c(C(F)(F)F)c2)cc1Nc1nccc(-c2cncnc2)n1 [bafetinib]
In short: as §1

[10] = compound: Cc1cccc(CC(=O)N2CCc3c2ccc(-c2cn(C)c4ncnc(N)c24)c3F)n1
In short: as §1

[11] = compound: Cc1nc(Nc2ncc(C(=O)Nc3c(C)cccc3Cl)s2)cc(N2CCN(CCO)CC2)n1 [dasatinib]
In short: as §1

[12] = compound: Cn1cc(-c2ccc3c(c2)CCN3C(=O)Cc2cccc(C(F)(F)F)c2)c2c(N)ncnc21
In short: as §1

[13] = compound: Cn1cc(-c2ccc3nnc(C(F)(F)c4ccc5ncccc5c4)n3n2)cn1
In short: as §1

[14] = compound: FC(F)(F)c1ccc(/C=C/c2nc(COc3ccc(CCCCn4ccnn4)cc3)co2)cc1 [mubritinib]
In short: as §1

[15] = compound: C[C@@H]1COCCN1C2=NC(=NC(=C2)C3(CC3)S(=O)(=O)C)C4=C5C=CNC5=CC=C4
In short: as §1

[16] = compound: Cc1cc(Nc2cc(N3CCN(C)CC3)nc(Sc3ccc(NC(=O)C4CC4)cc3)n2)n[nH]1 [tozasertib]
In short: as §1

[17] = compound: Cc1cn(-c2cc(NC(=O)c3ccc(C)c(Nc4nccc(-c5cccnc5)n4)c3)cc(C(F)(F)F)c2)cn1 [nilotinib]
In short: as §1

[18] = compound: Cc1nc(Nc2n[nH]c3c2CN(C(=O)N[C@H](CN(C)C)c2ccccc2)C3(C)C)c2sccc2n1
In short: as §1

[19] = compound: Cc1ncc(-c2ccnc(Nc3ccc(S(C)(=O)=O)cc3)n2)n1C(C)C
In short: as §1

[20] = compound: Cn1cncc1[C@@](N)(c1ccc(Cl)cc1)c1ccc2c(c1)c(-c1cccc(Cl)c1)cc(=O)n2C [tipifarnib]
In short: as §1

Measured: log2 fold change

PRKD3 (UniProt O94806)
inactive: [1] -0.132 | [2] -0.292 | [3] -0.189 | [4] 0.033 | [5] 0.092 | [6] 0.039 | [7] -0.088 | [8] -0.237 | [9] -0.011 | [10] -0.231 | [11] -0.258 | [12] -0.079 | [13] 0.006 | [14] -0.062

PSMC3 (UniProt E9PLG2)
inactive: [1] 0.206 | [2] 0.168 | [15] 0.101 | [4] 0.245 | [16] -0.288 | [6] -0.101 | [7] -0.058 | [9] 0.147 | [11] 0.258 | [14] 0.059

POLR2M (UniProt Q6EEV4)
Sequence of UniProt Q6EEV4 (Q6EEV4 whole entry, looked up): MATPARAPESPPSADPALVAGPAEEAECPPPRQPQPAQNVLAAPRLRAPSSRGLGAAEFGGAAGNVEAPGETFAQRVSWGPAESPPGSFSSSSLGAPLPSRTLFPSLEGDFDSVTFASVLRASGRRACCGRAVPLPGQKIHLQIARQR
inactive: [1] -0.03 | [2] -0.021 | [15] 0.16 | [3] -0.078 | [4] -0.024 | [16] -0.039 | [6] -0.061 | [7] -0.04 | [9] -0.215 | [17] 0.107 | [18] -0.016 | [11] -0.003 | [19] -0.022 | [12] 0.135 | [20] -0.095 | [14] 0.035

PCBP2 (UniProt F8VRH0)
inactive: [1] -0.181 | [2] -0.075 | [15] -0.22 | [3] -0.267 | [4] -0.299 | [5] 0.013 | [16] -0.055 | [6] 0.074 | [7] -0.225 | [9] 0.293 | [10] -0.039 | [17] -0.347 | [18] -0.215 | [11] -0.146 | [19] -0.009 | [12] 0.112 | [20] 0.067 | [14] 0.129

PI4K2B (UniProt Q8TCG2)
Sequence of UniProt Q8TCG2 (Q8TCG2 whole entry, looked up): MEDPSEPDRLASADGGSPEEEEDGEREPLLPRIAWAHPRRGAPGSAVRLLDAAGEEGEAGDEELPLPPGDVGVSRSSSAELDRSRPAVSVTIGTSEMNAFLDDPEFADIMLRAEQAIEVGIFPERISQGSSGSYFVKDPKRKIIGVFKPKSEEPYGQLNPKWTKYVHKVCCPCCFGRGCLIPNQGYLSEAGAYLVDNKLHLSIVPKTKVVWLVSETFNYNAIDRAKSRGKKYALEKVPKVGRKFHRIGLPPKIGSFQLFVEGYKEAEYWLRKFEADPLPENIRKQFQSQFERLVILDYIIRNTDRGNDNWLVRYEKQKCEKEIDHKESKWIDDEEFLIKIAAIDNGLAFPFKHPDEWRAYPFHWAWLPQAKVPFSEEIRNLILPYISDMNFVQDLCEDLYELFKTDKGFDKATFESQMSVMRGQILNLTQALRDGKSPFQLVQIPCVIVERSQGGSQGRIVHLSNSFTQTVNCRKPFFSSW
active: [8] -0.355
inactive: [1] 0.06 | [2] -0.184 | [3] 0.118 | [4] 0.132 | [5] -0.045 | [16] -0.168 | [6] -0.016 | [7] 0.01 | [9] -0.084 | [10] 0 | [17] 0.124 | [18] -0.052 | [11] -0.101 | [19] -0.167 | [12] 0.11 | [13] 0.146 | [14] 0.053

PSMD8 (UniProt K7EK21)
inactive: [3] 0.485 | [12] -0.216

PIAS4 (UniProt Q8N2W9)
Sequence of UniProt Q8N2W9 (Q8N2W9 whole entry, looked up): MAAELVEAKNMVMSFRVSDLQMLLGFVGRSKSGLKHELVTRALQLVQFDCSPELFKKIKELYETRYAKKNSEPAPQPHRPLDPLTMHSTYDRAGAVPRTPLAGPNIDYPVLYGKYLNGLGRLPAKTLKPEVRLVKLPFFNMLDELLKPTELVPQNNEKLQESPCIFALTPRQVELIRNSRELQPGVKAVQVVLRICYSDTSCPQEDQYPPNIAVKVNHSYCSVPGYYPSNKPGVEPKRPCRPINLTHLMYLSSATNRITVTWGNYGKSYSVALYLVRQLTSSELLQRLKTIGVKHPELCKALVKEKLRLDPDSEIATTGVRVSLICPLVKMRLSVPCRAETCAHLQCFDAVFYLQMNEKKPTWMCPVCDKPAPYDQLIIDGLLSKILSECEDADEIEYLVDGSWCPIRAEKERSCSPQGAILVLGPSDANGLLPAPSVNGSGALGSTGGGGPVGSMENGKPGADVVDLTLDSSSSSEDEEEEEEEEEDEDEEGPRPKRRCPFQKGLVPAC
inactive: [2] -0.178 | [15] 0.047 | [4] 0.036 | [5] -0.013 | [16] -0.009 | [6] 0.021 | [7] 0.061 | [8] -0.278 | [10] 0 | [11] -0.116 | [13] 0.313 | [20] 0.002 | [14] 0.199

PSMA3 (UniProt H0YJ03)
inactive: [2] 0.081 | [3] 0.099 | [4] 0.092 | [16] -0.049 | [6] -0.07 | [7] 0.072 | [8] -0.213 | [11] 0.133 | [12] 0.036 | [13] -0.017 | [20] 0.02

PPP2R5C isoform 2 (UniProt Q13362)
inactive: [2] 0.243 | [7] 0.052 | [8] 0.023 | [9] 0.046 | [13] 0.037 | [14] -0.057

PRR14L (UniProt Q5THK1)
Sequence of UniProt Q5THK1 (Q5THK1 whole entry, looked up): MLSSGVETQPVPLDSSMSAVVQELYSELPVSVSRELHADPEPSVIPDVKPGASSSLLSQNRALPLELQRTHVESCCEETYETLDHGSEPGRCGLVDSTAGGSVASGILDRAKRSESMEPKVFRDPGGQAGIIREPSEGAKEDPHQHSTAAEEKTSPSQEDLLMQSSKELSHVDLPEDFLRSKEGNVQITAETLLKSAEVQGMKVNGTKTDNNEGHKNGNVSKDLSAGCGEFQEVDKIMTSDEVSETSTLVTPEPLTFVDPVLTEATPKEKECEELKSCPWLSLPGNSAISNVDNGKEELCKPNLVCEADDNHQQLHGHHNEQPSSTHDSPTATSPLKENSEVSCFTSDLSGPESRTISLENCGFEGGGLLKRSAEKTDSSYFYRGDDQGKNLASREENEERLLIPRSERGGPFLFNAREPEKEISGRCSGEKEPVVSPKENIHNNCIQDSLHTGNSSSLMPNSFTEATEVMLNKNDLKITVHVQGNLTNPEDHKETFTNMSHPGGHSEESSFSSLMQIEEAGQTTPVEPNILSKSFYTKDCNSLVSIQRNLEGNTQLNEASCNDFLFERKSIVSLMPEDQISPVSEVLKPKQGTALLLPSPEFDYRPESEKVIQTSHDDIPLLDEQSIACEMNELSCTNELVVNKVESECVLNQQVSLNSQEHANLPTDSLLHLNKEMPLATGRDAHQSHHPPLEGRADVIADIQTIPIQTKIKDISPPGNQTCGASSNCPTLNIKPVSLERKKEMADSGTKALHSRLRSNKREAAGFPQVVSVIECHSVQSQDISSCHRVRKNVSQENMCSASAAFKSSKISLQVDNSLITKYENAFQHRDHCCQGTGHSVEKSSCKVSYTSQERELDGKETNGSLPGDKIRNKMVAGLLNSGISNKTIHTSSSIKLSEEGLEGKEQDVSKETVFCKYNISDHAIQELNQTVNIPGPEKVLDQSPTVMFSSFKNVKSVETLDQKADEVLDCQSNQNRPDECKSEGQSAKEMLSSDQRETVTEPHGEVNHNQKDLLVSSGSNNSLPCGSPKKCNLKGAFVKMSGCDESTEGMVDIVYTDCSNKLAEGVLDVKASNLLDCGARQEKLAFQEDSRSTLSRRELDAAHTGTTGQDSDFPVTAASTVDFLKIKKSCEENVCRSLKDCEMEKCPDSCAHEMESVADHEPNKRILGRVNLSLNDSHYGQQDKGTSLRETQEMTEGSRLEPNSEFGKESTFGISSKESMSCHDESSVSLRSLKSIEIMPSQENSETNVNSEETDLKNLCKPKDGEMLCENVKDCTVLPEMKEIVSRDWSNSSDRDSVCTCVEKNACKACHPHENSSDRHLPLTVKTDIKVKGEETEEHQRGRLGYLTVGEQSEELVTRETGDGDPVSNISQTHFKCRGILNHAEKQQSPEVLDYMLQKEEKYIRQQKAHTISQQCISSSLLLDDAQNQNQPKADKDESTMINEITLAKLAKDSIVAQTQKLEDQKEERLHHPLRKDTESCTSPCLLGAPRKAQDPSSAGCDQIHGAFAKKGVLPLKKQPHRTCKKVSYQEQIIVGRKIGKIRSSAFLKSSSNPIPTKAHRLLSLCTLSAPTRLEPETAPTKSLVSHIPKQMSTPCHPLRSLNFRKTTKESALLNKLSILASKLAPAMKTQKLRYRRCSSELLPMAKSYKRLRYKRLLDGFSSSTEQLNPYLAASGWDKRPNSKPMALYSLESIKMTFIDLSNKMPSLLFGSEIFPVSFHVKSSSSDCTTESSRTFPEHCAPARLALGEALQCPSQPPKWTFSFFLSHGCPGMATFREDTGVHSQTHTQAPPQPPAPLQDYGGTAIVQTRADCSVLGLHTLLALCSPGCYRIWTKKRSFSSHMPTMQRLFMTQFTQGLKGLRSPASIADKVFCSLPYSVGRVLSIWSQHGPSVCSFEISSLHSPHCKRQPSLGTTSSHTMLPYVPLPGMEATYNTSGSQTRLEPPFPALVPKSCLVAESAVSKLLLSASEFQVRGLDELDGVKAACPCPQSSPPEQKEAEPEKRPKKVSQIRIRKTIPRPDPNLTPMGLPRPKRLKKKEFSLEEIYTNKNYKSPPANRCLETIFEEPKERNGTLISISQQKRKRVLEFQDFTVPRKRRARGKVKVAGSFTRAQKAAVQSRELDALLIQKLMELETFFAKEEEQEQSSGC
inactive: [3] -0.072 | [5] -0.084 | [16] -0.247 | [10] -0.156 | [17] -0.027 | [18] -0.044 | [19] -0.007 | [12] 0.019 | [20] -0.039

POLB (UniProt P06746)
inactive: [1] -0.078 | [15] -0.003 | [3] 0.036 | [4] -0.178 | [5] 0.081 | [16] 0.077 | [6] -0.045 | [8] -0.1 | [10] -0.081 | [17] -0.103 | [18] -0.134 | [11] -0.04 | [19] 0.009 | [12] 0.143 | [13] -0.133 | [20] 0.043

PSMD8 (UniProt K7ERW6)
inactive: [2] -0.021 | [16] -0.231 | [7] 0.066

PMVK (UniProt Q15126)
Sequence of UniProt Q15126 (Q15126 whole entry, looked up): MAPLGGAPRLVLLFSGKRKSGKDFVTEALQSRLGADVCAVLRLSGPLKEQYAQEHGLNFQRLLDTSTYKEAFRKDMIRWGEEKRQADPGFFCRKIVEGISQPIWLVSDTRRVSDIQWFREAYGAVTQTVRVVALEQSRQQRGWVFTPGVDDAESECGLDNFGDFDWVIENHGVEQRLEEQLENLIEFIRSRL
active: [5] -0.705
inactive: [1] 0.088 | [15] 0.02 | [3] 0.083 | [4] -0.055 | [16] -0.186 | [6] 0.333 | [9] 0.057 | [10] -0.203 | [17] -0.214 | [18] -0.064 | [11] -0.308 | [19] -0.139 | [12] -0.098 | [14] -0.025

PSMA3 (UniProt G3V4X5)
inactive: [2] -0.277 | [7] 0.149 | [8] -0.081 | [9] 0.159 | [13] 0.174 | [20] 0.067

PIGH (UniProt Q14442)
Sequence of UniProt Q14442 (Q14442 whole entry, looked up): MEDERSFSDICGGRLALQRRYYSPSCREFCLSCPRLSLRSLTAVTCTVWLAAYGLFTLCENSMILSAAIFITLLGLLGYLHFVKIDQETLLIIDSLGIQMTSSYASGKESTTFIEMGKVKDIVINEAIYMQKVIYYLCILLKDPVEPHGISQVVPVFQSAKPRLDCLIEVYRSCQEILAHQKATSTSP
inactive: [2] -0.037 | [15] -0.012 | [3] -0.179 | [4] -0.034 | [5] 0.036 | [16] 0 | [6] 0.04 | [7] -0.062 | [8] 0.033 | [9] -0.037 | [10] -0.01 | [11] -0.053 | [12] 0.099 | [13] 0.009 | [20] 0.056 | [14] 0.04

PHRF1 (UniProt Q9P1Y6)
inactive: [8] -0.296 | [13] 0.084 | [20] 0.159 | [14] -0.099

PHLDB1 isoform 2 (UniProt Q86UU1)
active: [4] -0.759
inactive: [2] -0.307 | [15] 0.058 | [3] -0.043 | [5] -0.281 | [16] -0.126 | [6] 0.108 | [7] 0.032 | [8] -0.053 | [9] -0.112 | [10] 0.117 | [17] 0.136 | [18] -0.265 | [11] -0.073 | [19] -0.128 | [12] 0.061 | [13] 0.016 | [20] 0.057 | [14] 0.14

PPP1R12C (UniProt Q9BZL4)
inactive: [1] -0.016 | [15] -0.198 | [4] -0.011 | [5] -0.001 | [16] 0.091 | [6] 0.018 | [8] -0.009 | [9] -0.085 | [17] 0.069 | [18] -0.26 | [11] -0.065 | [19] -0.213 | [13] -0.018 | [20] -0.219 | [14] -0.118
active: [10] 0.612

PMS2CL (UniProt Q68D20)
Sequence of UniProt Q68D20 (Q68D20 whole entry, looked up): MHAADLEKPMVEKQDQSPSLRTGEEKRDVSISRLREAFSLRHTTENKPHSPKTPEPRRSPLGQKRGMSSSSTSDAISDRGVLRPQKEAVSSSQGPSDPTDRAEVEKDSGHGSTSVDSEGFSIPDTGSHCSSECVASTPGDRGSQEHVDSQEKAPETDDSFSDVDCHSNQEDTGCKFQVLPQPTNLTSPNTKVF
inactive: [15] -0.091 | [8] 0.105 | [17] -0.189 | [18] -0.154 | [19] 0.115 | [13] -0.128 | [14] -0.054

PEX5 isoform 4 (UniProt P50542)
inactive: [1] -0.091 | [15] -0.016 | [3] 0.15 | [4] -0.379 | [16] -0.013 | [6] -0.047 | [8] -0.078 | [11] 0.139 | [12] 0.219 | [13] -0.078

PUM1 (UniProt Q14671)
inactive: [2] -0.079 | [3] -0.362 | [4] -0.187 | [5] 0.207 | [16] 0.019 | [6] 0.203 | [7] 0.041 | [10] -0.202 | [11] -0.207 | [12] 0.229

PAN2 (UniProt Q504Q3)
inactive: [4] -0.032 | [6] 0.299 | [9] -0.052 | [17] -0.123 | [18] -0.02 | [11] 0.013 | [19] -0.09

PPP2R5B (UniProt Q15173)
Sequence of UniProt Q15173 (Q15173 whole entry, looked up): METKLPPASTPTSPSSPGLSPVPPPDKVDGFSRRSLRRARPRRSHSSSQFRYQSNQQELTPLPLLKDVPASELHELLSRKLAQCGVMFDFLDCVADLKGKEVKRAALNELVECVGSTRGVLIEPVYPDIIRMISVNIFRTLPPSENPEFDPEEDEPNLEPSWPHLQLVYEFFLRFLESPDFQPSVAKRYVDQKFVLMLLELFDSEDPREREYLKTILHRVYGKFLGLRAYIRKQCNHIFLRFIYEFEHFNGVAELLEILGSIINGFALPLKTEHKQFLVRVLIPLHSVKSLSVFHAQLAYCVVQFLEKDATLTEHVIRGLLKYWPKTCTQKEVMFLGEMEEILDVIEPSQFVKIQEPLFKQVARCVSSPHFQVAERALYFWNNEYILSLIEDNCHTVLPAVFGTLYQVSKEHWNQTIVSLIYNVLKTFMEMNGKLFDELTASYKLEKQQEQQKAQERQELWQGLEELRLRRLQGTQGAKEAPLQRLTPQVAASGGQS
inactive: [4] 0.16 | [5] -0.277 | [6] -0.002 | [9] 0.006 | [10] -0.057 | [17] -0.187 | [18] 0.095 | [11] -0.047 | [19] -0.042 | [20] -0.067 | [14] -0.023

PNPLA4 (UniProt P41247)
Sequence of UniProt P41247 (P41247 whole entry, looked up): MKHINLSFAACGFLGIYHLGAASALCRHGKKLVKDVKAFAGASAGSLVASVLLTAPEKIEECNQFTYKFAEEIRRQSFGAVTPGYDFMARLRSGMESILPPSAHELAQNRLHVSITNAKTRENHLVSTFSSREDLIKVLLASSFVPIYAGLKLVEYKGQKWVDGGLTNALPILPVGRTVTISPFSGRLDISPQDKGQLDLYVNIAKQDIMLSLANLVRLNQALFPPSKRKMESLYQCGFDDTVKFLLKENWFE
active: [2] -0.651 | [7] 0.895 | [14] 0.826
inactive: [1] 0.319 | [3] 0.559 | [4] -0.095 | [16] -0.005 | [6] 0.117 | [8] -0.093 | [9] -0.339 | [17] 0.128 | [18] -0.019 | [11] -0.165 | [19] -0.001 | [12] 0.156 | [13] 0.078 | [20] -0.039
